This is part of a sample that, as a whole, favours compounds with a hit. Of some 79,000 tested, about 15% had one in any assay. Unmarked numbers belong to inactive results. Calls of active or inactive are those of the source. No stated cut-off is given here; in the data, active means growth inhibition above about 70%; inactive means the rest.

Here are results for eight compounds from PubChem BioAssay (NCI).

The test in a line: NCI Yeast Anticancer Drug Screen. Data for the wt2 strain (AID 169).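 Further: 0% = growth of vehicle-treated yeast cultures.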 Particulars: S. cerevisiae wt2 strain growth inhibition, stronger effect = higher value. The method, then: Growth inhibition of yeast strains with defined genetic alterations is measured as a screen for potential anti-cancer activity. Selected strains with alterations in DNA damage repair or cell cycle control were exposed to compounds and growth inhibition was measured relative to vehicle treated controls. The strain used in this assay is wt2

`CC(=O)C1=C(O)C2(C)c3c(O)c(C)c(O)c(C(C)=O)c3OC2(Sc2ccccc2)CC1=O` (stereo not given): the growth inhibition reads like this: (at 1.2 µM) 10%; (at 3.7 µM) 34%; (at 11.0 µM) 41%; (at 33.0 µM) 54%; (at 100.0 µM) 89% (active).

As to `O=C1c2ccccc2CCC1(Br)Br`, the growth inhibition was 5% (at 1.2 µM); 13% (at 3.7 µM); 62% (at 11.0 µM); 99% (active) (at 33.0 µM); 99% (active) (at 100.0 µM).

As for `Nc1nc(F)nc2c1ncn2C1OC(COP(=O)(O)O)C(O)C1O` (stereo not given), the growth inhibition was -2% (at 1.2 µM); 1% (at 3.7 µM); 1% (at 11.0 µM); 6% (at 33.0 µM); 18% (at 100.0 µM).

Consider `NC(N)=NCCCS(=O)(=O)Nc1ccc(Nc2c3ccccc3nc3cc([N+](=O)[O-])ccc23)cc1`, for which the growth inhibition is -49% (at 1.2 µM); -58% (at 3.7 µM); -77% (at 11.0 µM); 23% (at 33.0 µM); 50% (at 100.0 µM).

Take `CC(=O)N1C(=O)/C(=C\C(=O)c2ccc(Cl)cc2)c2ccccc21`: the growth inhibition is 25% (at 1.2 µM); 52% (at 3.7 µM); 93% (active) (at 11.0 µM); 97% (active) (at 33.0 µM); 93% (active) (at 100.0 µM).

On to `CCc1[nH]nc(C(N)=O)c1N=NN(C)C`, for which the growth inhibition is -1% (at 1.2 µM); 0% (at 3.7 µM); -1% (at 11.0 µM); 0% (at 33.0 µM); 11% (at 100.0 µM).

With `Cn1ncc2cc3c(Nc4ccc(Cl)cc4)cccc3nc21`, the growth inhibition is -1% (at 1.2 µM); -2% (at 3.7 µM); -2% (at 11.0 µM); -2% (at 33.0 µM); 20% (at 100.0 µM).

For the compound `Cc1ccc(S(=O)(=O)N(C)c2ccc(Cl)cc2C2=NCCc3ccccc32)cc1`, the growth inhibition (at 1.2 µM) is -25%; the growth inhibition (at 3.7 µM) was -40%; the growth inhibition (at 11.0 µM) was -19%; the growth inhibition (at 33.0 µM) is 6%; the growth inhibition (at 100.0 µM) is 94% (active).
